Two molecules from the supplement of paper PMC8728848 can be followed below.

This excerpt belongs to a sample that is enriched for the strongest signals.

Common to all, as to assay: glycan array binding signal (z-score within array); higher = stronger binding
What all share (settings): glycan notation: IUPAC condensed, linker removed

One assay concerns the target Glc(a1-2)Glc. Put shortly:
(§1)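 Glycan array data came from 3228 arrays in the Consortium for Functional Glycomics database, and only arrays with an available protein sequence were kept. Glycan names were put into IUPAC-condensed notation, and columns mapping to the same glycan were averaged. The binding signal is a within-array Z-score, averaged across arrays of one protein sequence run at different concentrations or buffers and across linkers. A negative Z-score can be read as non-binding.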

For a further assay, the target named is Glc(a1-3)Glc(a1-3)Glc. The method, boiled down:
as §1

In assay [1] the target is Glc(a1-3)Glc(a1-3)Glc(a1-3)Glc(a1-3)Glc(a1-3)Glc. Put shortly: as §1
For another assay, the target named is Glc(b1-2)Glc. Put shortly:
as §1

Assay [2] deals with Glc(b1-3)Glc(b1-3)Glc(b1-3)Glc(b1-3)Glc(b1-3)Glc(b1-3)Glc(b1-3)Glc. The method, boiled down:
as §1

Assay [3] has as its target Glc(b1-3)Glc(b1-3)[Glc(b1-6)]Glc(b1-3)Glc(b1-3)Glc(b1-3)Glc(b1-3)Glc(b1-3)Glc(b1-3)Glc. Put shortly: as §1
In assay [4] the target is Glc(b1-3)[Glc(b1-6)]Glc(a1-3)Glc(b1-3)[Glc(b1-6)]Glc. The method, boiled down:
as §1

Assay [5] has as its target Glc(b1-4)Glc(b1-4)Glc(b1-4)Glc(b1-3)Glc. Put shortly:
as §1

Assay [6] deals with Glc(b1-6)Glc(b1-6)Glc(b1-6)Glc(b1-6)Glc(b1-6)Glc(b1-6)Glc(b1-6)Glc(b1-6)Glc(b1-6)Glc(b1-6)Glc(b1-6)Glc(b1-6)Glc(b1-6)Glc(b1-6)Glc. Put shortly: as §1
Assay [7] concerns the target Fuc(a1-3)[Gal(b1-4)]GlcNAc(b1-3)Gal(b1-3)[Fuc(a1-4)]GlcNAc. The method, boiled down: as §1
For assay [8], the target named is Fuc(a1-3)[Gal(b1-4)]GlcNAc(b1-4)Gal(b1-4)[Fuc(a1-3)]GlcNAc(b1-4)Gal(b1-4)[Fuc(a1-3)]GlcNAc. The method, boiled down: as §1
The next assay addresses Gal(a1-6)Glc. Put shortly: as §1
A further assay concerns the target Gal(b1-3)Gal(b1-4)GlcNAc. The method, boiled down:
as §1

The target of the next assay is Gal(b1-3)GlcNAc. The method, boiled down:
as §1

The target in assay [9] is Gal(b1-3)GlcNAc(b1-2)Man(a1-3)[Gal(b1-3)GlcNAc(b1-2)Man(a1-6)]Man(b1-4)GlcNAc(b1-4)GlcNAc. Put shortly:
as §1

For assay [10], the target named is Gal(b1-3)GlcNAc(b1-3)Gal(b1-4)Glc. Put shortly:
as §1

The target of assay [11] is Gal(b1-3)[Fuc(a1-4)]GlcNAc. The method, boiled down: as §1
Assay [12] deals with Gal(b1-3)[Fuc(a1-4)]GlcNAc(b1-3)Gal(b1-4)[Fuc(a1-3)]GlcNAc. The method, boiled down:
as §1

The target of assay [13] is Gal(b1-4)GlcNAc(b1-3)[Gal(b1-4)GlcNAc(b1-6)]Gal(b1-4)GlcNAc. The method, boiled down:
as §1

The next assay addresses Gal6S(b1-4)Glc. Put shortly:
as §1

Assay [14] concerns the target GlcNAc(b1-3)[GlcNAc(b1-6)]GalNAc. Put shortly:
as §1

In assay [15] the target is GlcNAc(b1-4)GlcNAc(b1-4)GlcNAc. The method, boiled down:
as §1

In assay [16] the target is GlcNAc(b1-4)GlcNAc(b1-4)GlcNAc(b1-4)GlcNAc(b1-4)GlcNAc(b1-4)GlcNAc. Put shortly: as §1
Assay [17] deals with Man(a1-2)Man(a1-2)Man(a1-3)Man. The method, boiled down:
as §1

Assay [18] addresses Man(a1-2)Man(a1-2)Man(a1-6)[Man(a1-3)]Man. The method, boiled down:
as §1

Assay [19] has as its target Man(a1-2)Man(a1-3)[Man(a1-2)Man(a1-6)]Man. The method, boiled down:
as §1

The target in assay [20] is Man(a1-2)Man(a1-3)[Man(a1-6)]Man(a1-6)[Man(a1-2)Man(a1-3)]Man(b1-4)GlcNAc(b1-4)GlcNAc. The method, boiled down:
as §1

Assay [21] concerns the target Man(a1-2)Man(a1-6)[Man(a1-3)]Man(a1-6)[Man(a1-2)Man(a1-2)Man(a1-3)]Man(b1-4)GlcNAc(b1-4)GlcNAc. Put shortly: as §1
In assay [22] the target is Man(a1-3)[Man(a1-6)]Man(a1-6)[Man(a1-2)Man(a1-3)]Man(b1-4)GlcNAc(b1-4)GlcNAc. The method, boiled down: as §1
Another assay addresses Neu5Ac(a2-3)Gal. The method, boiled down:
as §1

Assay [23] addresses Neu5Ac(a2-3)Gal(b1-3)[Fuc(a1-4)]GlcNAc(b1-3)Gal(b1-4)[Fuc(a1-3)]GlcNAc. The method, boiled down: as §1
The target of assay [24] is Neu5Ac(a2-3)[GalNAc(b1-4)]Gal(b1-4)Glc. Put shortly: as §1
For assay [25], the target named is Neu5Ac(a2-3)[Neu5Ac(a2-6)]GalNAc. The method, boiled down: as §1
Assay [26] has as its target Neu5Ac(a2-8)Neu5Ac(a2-3)[GalNAc(b1-4)]Gal(b1-4)Glc. Put shortly:
as §1

Assay [27] concerns the target Neu5Ac(b2-6)Gal(b1-4)GlcNAc. The method, boiled down:
as §1

B1: Cel5A (Cellvibrio mixtus), A0A266Q9Z0 (protein)
chain: TSVAGCSGVTAWNSTAVYTGGNEVVRNGVKYQAKWWTQGQDPVTNSSADGVWANKGQC
As for B1, the “glycan array binding signal (z-score)” value is -0.981 with Glc(a1-2)Glc; -0.977 in the assay with Glc(a1-3)Glc(a1-3)Glc; -0.941 in assay [1]; -0.411 with Glc(b1-2)Glc; 2.06 in assay [2]; 2.2 in assay [3]. Further, the “glycan array binding signal (z-score)” value in assay [4] is 2.44; in [5], 1.17; in assay [6], -0.119.

B2: Surfactant Protein D (Human); Neck + Carbohydrate Recognition Domain (NCRD) (Homo sapiens) (protein)
chain: MLLFLLSALVLLTQPLGYLEAEMKTYSHRTMPSACTLVMCSSVESGLPGRDRDGREGPRGEKGDPGLPGAAGQAGMPGQAGPVGPKGDNGSVGEPGPKGDTGPSGPPGPPGVPGPAGREGALGKQGNIGPQGKPGPKGEAGPKGEVGAPGMQGSAGARGLAGPKGERGVPGERGVPGNTGAAGSAGAMGPQGSPGARGPPGLKGDKGIPGDKGAKGESGLPDVASLRQQVEALQGQVQHLQAAFSQYKKVELFPNGQSVGEKIFKTAQFVKPFTEAQLLCTQAGGQLASPRSAAENAALQQLVVAKNEAAFLSMTDSKTEGKFTYPTGESLVYSNWAPGEPNDDGGSEDCVEIFTNGKWNDRACGEKRLVVCEF
Regarding B2, the “glycan array binding signal (z-score)” value in assay [7] was -0.257; in assay [8], -0.273; with Gal(a1-6)Glc it was -0.083; with Gal(b1-3)Gal(b1-4)GlcNAc, -0.274; with Gal(b1-3)GlcNAc, -0.263; in assay [9] it was -0.275. The “glycan array binding signal (z-score)” value is -0.271 in assay [10]; -0.233 in assay [11]; -0.053 in [12]; -0.29 in [13]; -0.216 with Gal6S(b1-4)Glc; -0.258 in assay [14]. Further, the “glycan array binding signal (z-score)” value was -0.24 in assay [15]; 0.127 in assay [16]; 6.02 in assay [17]; 5.46 in assay [18]; 4.89 in [19]; 6.78 in assay [20]. The “glycan array binding signal (z-score)” value was 5.33 in assay [21]; 4.68 in assay [22]; -0.243 with Neu5Ac(a2-3)Gal; 0.1 in assay [23]; -0.277 in assay [24]; -0.296 in [25]. The “glycan array binding signal (z-score)” value is -0.238 in [26] and -0.288 in assay [27].
